Screening data as filed in PubChem.
TbPYK inhibitor: blocks Trypanosoma brucei pyruvate kinase; Q57TT1; TbPYK enzyme, Kinase-Glo Plus ATP luminescence, 45 min; Potency, µM (series often up to 76.8 µM), without a hit: at the top dose activity, negative = inhibition, hits mostly inhibitors; actives 0.12% (n = 410,000); active = well fitted curve in the direction sought with a large enough effect; an effect the other way counts as inactive or inconclusive; note: potency is the fitted concentration of half-maximal effect; % is set by controls: 0 for no effect and ±100 for the full control effect; nearly all actives have a fitted effect of over 50% in size
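Readout: single end-point luminescence (Kinase-Glo Plus, 10 min). Reaction conditions were TbPYK/substrate plus 130 uM ADP, 45 min at RT, pH 7.2 TEA buffer. No-enzyme wells served as controls, and data were normalized before concentration-response fitting.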
Cycloheximide cs: counter-screen for Shiga toxin inhibitors: cycloheximide protein synthesis inhibition; max response, %; actives 12% (n = 300,000); cell reporter, cycloheximide protein synthesis inhibition counterscreen; in the data active = max response mostly above about 13%, no sharp cut-off; inactive = mostly below about 14%; note: read at 38.3 µM for the half of the compounds with a filed dose; 0% is about no effect
LmPK inh: blocks Leishmania mexicana pyruvate kinase activity; Potency, µM (titrated, usually from 57.5 µM), for the others: at the highest dose activity change, negative = inhibition, usual class: inhibitors; purified LmPK, Kinase-Glo ATP luminescence, 1 h; Q27686; actives 0.37% (n = 290,000); active = well fitted curve in the direction sought with a large enough effect; an effect the other way counts as inactive or inconclusive; note: potency is the fitted concentration of half-maximal effect; % is set by controls: 0 for no effect and ±100 for the full control effect
Target sequence (Q27686 whole entry, looked up): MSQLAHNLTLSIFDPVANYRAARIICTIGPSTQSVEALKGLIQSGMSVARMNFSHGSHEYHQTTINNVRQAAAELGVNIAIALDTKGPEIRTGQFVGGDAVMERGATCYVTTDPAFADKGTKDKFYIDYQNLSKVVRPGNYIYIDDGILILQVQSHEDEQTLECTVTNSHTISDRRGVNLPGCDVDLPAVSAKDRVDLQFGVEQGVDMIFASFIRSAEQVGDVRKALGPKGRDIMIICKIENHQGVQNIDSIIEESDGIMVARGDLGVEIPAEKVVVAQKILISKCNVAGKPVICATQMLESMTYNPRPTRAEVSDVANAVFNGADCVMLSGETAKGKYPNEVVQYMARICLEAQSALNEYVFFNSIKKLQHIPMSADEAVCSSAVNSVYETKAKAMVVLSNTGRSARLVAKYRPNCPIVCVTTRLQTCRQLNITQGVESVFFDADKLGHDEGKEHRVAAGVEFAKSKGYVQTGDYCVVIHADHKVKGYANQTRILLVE
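Screened at intermediate enzyme activity to detect both inhibitors and activators: LmPK at 0.1 nM, with a 0.5 nM enzyme column as activation reference. PEP 0.5 mM, ADP 0.1 mM; ATP detected by luminescence after 1 h.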
SARS PLpro yeast: SARS-CoV PLP inhibition in yeast | Potency, µM (highest dose often 32.9 µM), inactives show top-dose activity, positive = growth rescue, most hits filed as activators | actives 0.19% (n = 330,000) | S. cerevisiae expressing SARS-CoV PLpro, growth rescue; note: potency is the fitted concentration of half-maximal effect; 0% is about no effect; nearly all actives have a fitted effect of over 55% in size
Shiga toxin inh: Shiga toxin inhibition; Vero cells, Shiga toxin protein synthesis inhibition reporter; inhibition, % at 38.7 µM; actives 9.2% (n = 290,000); AID 2315; in the data active = inhibition mostly above about 28%, no sharp cut-off; inactive = mostly below about 43%; note: 0% is about no effect
NS1 inh: blocks influenza NS1 protein function | Potency, µM (highest dose often 46.1 µM), inactives show at the highest dose activity, positive = more growth | actives 0.4% (n = 270,000); note: potency is the fitted concentration of half-maximal effect; actives are rising curves; nearly all actives have a fitted effect of over 50% in size
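Growth recovery, yeast-based: influenza A NS1 expressed in S. cerevisiae causes slow growth, and suppressors are detected by OD600. The parent strain without NS1 is used as positive control.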
* = called active by the depositor. The full list was thinned out, with hits kept by preference. Unless noted, calls come from the whole dose curve.

Nc1ccccc1SCc1csc(-c2ccc(Cl)cc2)n1 was read as TbPYK inhibitor -11%, Cycloheximide cs 44*, LmPK inh 5%, SARS PLpro yeast -8%, Shiga toxin inh 113* and NS1 inh -18%.
Oc1cccc2ccc(N3CCOCC3)nc12 was read as TbPYK inhibitor 11%, Cycloheximide cs 25*, LmPK inh -3%, SARS PLpro yeast -1%, Shiga toxin inh 28 and NS1 inh -3%.
CCc1ccc(/C(C)=N/NC(=O)C(O)c2ccccc2)s1 (configuration not stated) was read as TbPYK inhibitor 1%.
Screening CCOC(=O)c1ccc(NC(=O)NC(C)C2CCCO2)cc1 (configuration not stated) returned TbPYK inhibitor 3%, Cycloheximide cs 12*, LmPK inh -6%, SARS PLpro yeast 0%, Shiga toxin inh 36 and NS1 inh 1%.
`C/C(=N\Nc1nc(C)cc(-c2ccccc2)n1)c1ccc(C)o1` gave TbPYK inhibitor 4%, Cycloheximide cs 8, LmPK inh -2%, SARS PLpro yeast 14%, Shiga toxin inh 7 and NS1 inh 14%.
For O=C(COc1ccccc1Cl)c1ccc[nH]1 the results were TbPYK inhibitor 6%, Cycloheximide cs 30*, LmPK inh 10%, SARS PLpro yeast -3%, Shiga toxin inh 57 and NS1 inh 6%.
For Cc1c(-c2ccccc2)nc(-c2ccccc2)[nH]c1=O the results were TbPYK inhibitor 27%, Cycloheximide cs 0, LmPK inh -2%, SARS PLpro yeast 5%, Shiga toxin inh -3 and NS1 inh 1%.
Screening COc1ccccc1-c1cc(C(=O)NCCc2ccccc2)no1 returned TbPYK inhibitor 3%, Cycloheximide cs 54*, LmPK inh 5%, SARS PLpro yeast 8%, Shiga toxin inh 147* and NS1 inh -76%.
Screening O=C(CN1CCN(C(=O)c2ccccc2)CC1)Nc1cccc(S(=O)(=O)N2CCCC2)c1 returned TbPYK inhibitor 2% and SARS PLpro yeast -4%.
Cc1ccccc1NCc1nc2ccccc2n1C was read as TbPYK inhibitor -20%, Cycloheximide cs 55*, LmPK inh -23%, SARS PLpro yeast -6%, Shiga toxin inh 84* and NS1 inh -17%.
Screening COc1ccc(-c2csc(NC(C)=O)n2)cc1OC returned TbPYK inhibitor 0%, Cycloheximide cs 21*, LmPK inh -2%, SARS PLpro yeast -4%, Shiga toxin inh 20 and NS1 inh -6%.
`O=C(C[n+]1ccccc1)Nc1ccccc1[N+](=O)[O-]` gave TbPYK inhibitor 3%, Cycloheximide cs -1, LmPK inh 6%, SARS PLpro yeast 5%, Shiga toxin inh -6 and NS1 inh 6%.
COc1ccc(S(=O)(=O)N(C)C)cc1NC(=O)CN1C(=O)NC2(CCCC2)C1=O was read as TbPYK inhibitor -2%, Cycloheximide cs -3, LmPK inh 0%, SARS PLpro yeast 3%, Shiga toxin inh 3 and NS1 inh 1%.
`O=C(COC(=O)c1cc(Cl)ccc1Cl)Nc1ccc2[nH]c(=O)[nH]c2c1` gave TbPYK inhibitor 4% and SARS PLpro yeast 9%.
For CN(C)c1ccc(/C=C(\C#N)c2ccccn2)cc1 the results were TbPYK inhibitor inconclusive, Cycloheximide cs -5, LmPK inh 10µM*, SARS PLpro yeast -50%, Shiga toxin inh -15 and NS1 inh 2%.
Cc1ccc2c(c1)NC(c1cccnc1)=NC(c1ccc(F)cc1)=N2 was read as TbPYK inhibitor -6%.
`COc1ccc(NC(=O)Nc2ncccc2C)cc1` gave TbPYK inhibitor -9%, Cycloheximide cs 20*, LmPK inh -1%, SARS PLpro yeast 2%, Shiga toxin inh 63* and NS1 inh -8%.
C=CCOc1c(Cl)cc(C(=S)N2CCCC2)cc1OCC was read as TbPYK inhibitor -5%, Cycloheximide cs -2, LmPK inh 1%, SARS PLpro yeast 2%, Shiga toxin inh 6 and NS1 inh -24%.
For COc1ccc(-c2n[nH]c(=S)n2-c2ccccc2C)cc1OC the results were TbPYK inhibitor inconclusive, Cycloheximide cs -3, LmPK inh inconclusive, SARS PLpro yeast -5%, Shiga toxin inh -7 and NS1 inh 14%.
